This is an account of results in PubChem BioAssay AID588492 (Sanford-Burnham Center for Chemical Genomics, 2011).

Hit rate of the full screen: of about 360,000 compounds, about 2,300 (0.64%) were called active.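 Rule for the calls: active = compounds giving at least 50% protection of heart cells from peroxide-induced death in the single-dose screen, raw or plate-pattern-corrected value; inactive = the rest.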 Shown is part of a subset that was picked to be rich in actives.

The nature of this assay: cardioprotection against H2O2-induced cell death, primary screen, uHTS, H9c2 cells, ATPLite luminescence (AID 588492).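 Note: 0% = DMSO wells with peroxide and 100% = DMSO wells without peroxide.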 To be noted: H9c2 cardiomyocytes, H2O2 injury protection, 2 h, at 20 µM, hits give high values. In general terms: Cellular ATP, detected with luciferase, serves as a proxy for viable cell number.
Consider `CCc1cc(=O)oc2cc(OCC(=O)N3CCCc4ccccc43)ccc12`, for which the protection from H2O2 cell death was 22.6% (inactive).

As for `COc1ccc(-c2ccc3[nH]c4c(c3c2)CCN2C[C@H]3[C@H](C)ON(C)[C@H]3C[C@@H]42)cc1`, the protection from H2O2 cell death was 54.5% (active).

For the compound `CCOc1cc(NS(=O)(=O)c2ccc(OC)cc2)c(OCC)cc1NC(C)=O`, the protection from H2O2 cell death is -4% (inactive).

As to `N#Cc1ccc(C(c2ccc(C#N)cc2)n2cncn2)cc1`, the protection from H2O2 cell death is 2.5% (inactive).

`Cc1c(CCC(=O)O)c(=O)oc2c(C)c(OCc3ccccc3Cl)ccc12`: the protection from H2O2 cell death was 1.3% (inactive).

As for `CC(C)C1N=C2c3ccccc3N=C(SCC(=O)c3ccc(O)c(O)c3)N2C1=O` (stereo not drawn), the protection from H2O2 cell death was 96.8% (active).

`COc1ccc(N2CCN(Cc3ccc(Br)s3)CC2)cc1`: the protection from H2O2 cell death was -6.8% (inactive).

In the case of `COC(=O)c1noc(C)c1-c1ccnn1C(=O)c1ccc(Cl)cc1`, the protection from H2O2 cell death is 3.5% (inactive).

In the case of `CCN1CCN(C(c2cccnc2)c2cc(Cl)c3cccnc3c2O)CC1` (stereo not drawn), the protection from H2O2 cell death is 64% (active).

`Cc1cccn2c(=O)nc(SCC(=O)NCc3ccccc3Cl)nc12`: the protection from H2O2 cell death was -5.6% (inactive).

As to `COc1ccccc1Nc1ncnc2c1oc1ccccc12`, the protection from H2O2 cell death is 7.1% (inactive).

In the case of `COc1cc(N=Cc2c(O)[nH]c3ccccc23)cc(OC)c1OC`, the protection from H2O2 cell death was 69.8% (active).

Regarding `COc1ccc(NC(=O)CN(C)C(=O)c2cc(C)oc2C)cc1`, the protection from H2O2 cell death was -3.2% (inactive).

On to `COC(=O)CN(c1cccc(C(C)=O)c1)S(C)(=O)=O`, for which the protection from H2O2 cell death was -1% (inactive).

For `N#C/C(=C\c1ccc(O)c(O)c1)C(=O)NCc1ccccc1`, the protection from H2O2 cell death was 55.9% (active).

As for `COCc1c(C(=O)N/N=C\c2cccnc2)nnn1-c1nonc1N`, the protection from H2O2 cell death is -0.9% (inactive).

In the case of `CC(C)(C)C(=O)Nc1cccc(-c2ccc[nH]2)n1`, the protection from H2O2 cell death was 5.3% (inactive).

`CCC(C)(C)NC(=O)C(c1cccc(OC)c1OC)N(CC(C)C)C(=O)CCC(=O)Nc1cc(C)on1` (stereo not drawn): the protection from H2O2 cell death was 1.2% (inactive).

In the case of `COc1ccc(CN(C)C(=O)c2cc(-c3ccc(C)cc3C)nc3ccccc23)c(OC)c1OC`, the protection from H2O2 cell death is 48.9% (inactive).

Regarding `COc1ccc(-c2ccc(C(=O)NC(C)C)c3occc23)c(C)c1`, the protection from H2O2 cell death is 5.9% (inactive).

For the compound `Cc1ccccc1Cn1c(C)c(C(=O)NCc2cccc(C(F)(F)F)c2)sc1=O`, the protection from H2O2 cell death is -2.6% (inactive).

As for `CC(C)c1nnc(NC(=O)CCC(=O)N2CCN(c3cccc(Cl)c3)CC2)s1`, the protection from H2O2 cell death is -2.1% (inactive).

As for `Cc1nn(C)c(C)c1S(=O)(=O)N1CCC(CO)(Cc2ccc(Cl)cc2)CC1`, the protection from H2O2 cell death was -21.2% (inactive).

For the compound `Cc1ccc(C(=O)N(CC(=O)NC2CCCC2)c2ccc(F)cc2)s1`, the protection from H2O2 cell death was -2.3% (inactive).

For the compound `CCOC(=O)Cc1csc(SCC(=O)Nc2ccc(C)cc2F)n1`, the protection from H2O2 cell death was -15.1% (inactive).

With `C[C@@H]1C(c2ccc(F)cc2)=NN(c2ccc(Br)cc2)[C@H]1C(=O)N1CCOC1=O`, the protection from H2O2 cell death was -1.3% (inactive).

Regarding `CC1CCN(S(=O)(=O)c2nnc(NC(=O)COc3ccccc3F)s2)CC1`, the protection from H2O2 cell death is -6.3% (inactive).

Consider `Cc1onc(-c2ccccc2Cl)c1C(=O)OCc1nnc(-c2ccccc2)o1`, for which the protection from H2O2 cell death is -13.6% (inactive).

For `CC(=O)Nc1ccc(-c2csc(NC(=O)Nc3ccccc3)n2)cc1`, the protection from H2O2 cell death is 50.5% (active).

`COC(=O)[C@@H]1CCCN1C(=O)c1cc(COc2cccc3cccnc23)on1`: the protection from H2O2 cell death was 11.6% (inactive).

On to `Cc1ccc(S(=O)(=O)/N=C2\C=C(NS(=O)(=O)c3ccc(C)cc3)C(=O)c3ccccc32)cc1`, for which the protection from H2O2 cell death is -17.9% (inactive).

Regarding `Fc1ccc(-c2ccc(-c3nn4c(-c5ccco5)nnc4s3)o2)cc1`, the protection from H2O2 cell death was 98.7% (active).

`O=C(CCc1ccc(O)cc1)NN=Cc1cc(Br)ccc1O`: the protection from H2O2 cell death was 41.5% (inactive).

For `COc1ccccc1NS(=O)(=O)c1ccc(C)c(C(=O)NNC(=O)c2csc(N3CCOCC3)n2)c1`, the protection from H2O2 cell death is 8.3% (inactive).

Take `CCCn1c(N)c(C(=O)CSc2nnc(-c3cccnc3)n2-c2ccc(C)cc2C)c(=O)[nH]c1=O`: the protection from H2O2 cell death is 22.9% (inactive).

For the compound `Cn1c(C(=O)NCCc2ccsc2)cc2c(=O)n(C)c3ccccc3c21`, the protection from H2O2 cell death is 96.5% (active).

Take `CC(C)=CCc1c(O)c(CC=C(C)C)c2occ(-c3ccc(O)cc3)c(=O)c2c1O`: the protection from H2O2 cell death is -14.3% (inactive).

`COCCNC(=S)c1ccc(OC)cc1`: the protection from H2O2 cell death was 5.4% (inactive).

`COc1ccc(S(=O)(=O)NC(=O)C2(C)CCN2C(=O)COc2ccc(Cl)cc2)cc1` (stereo not drawn): the protection from H2O2 cell death is 5.6% (inactive).

For `O=C(NCCN1C(=O)S/C(=C\c2cccnc2)C1=O)c1ccc(S(=O)(=O)N2CCCC2)cc1`, the protection from H2O2 cell death was 0.9% (inactive).

Regarding `COc1ccc(-c2[nH]ncc2CN(C)Cc2cccnc2)c(F)c1`, the protection from H2O2 cell death was -2.7% (inactive).

In the case of `COC(=O)c1ccc(C(NC(=O)OCc2ccccc2)/C(F)=C/[C@@H](C)C(=O)O)cc1` (stereo partly drawn), the protection from H2O2 cell death is 1.8% (inactive).

In the case of `O=C(NCC(O)c1nc2ccccc2[nH]1)c1ccc(Br)cc1` (stereo not drawn), the protection from H2O2 cell death is -3.3% (inactive).

As to `COc1ccc(-c2nc3ccccc3n2CCC(C)C)cc1OC`, the protection from H2O2 cell death is 6.5% (inactive).

With `Cc1cccc(NC(=S)NCCc2ccc(Cl)cc2)c1C`, the protection from H2O2 cell death was -6.5% (inactive).

Take `O=C(NCC(=O)N(Cc1cccs1)C(C(=O)NC1CCCCC1)c1ccco1)c1cccs1` (stereo not drawn): the protection from H2O2 cell death was 68.2% (active).

With `CCOC(=O)N1CCN(C(=O)C2CCN(c3ncnc4c3sc3cccc(F)c34)CC2)CC1`, the protection from H2O2 cell death is -28.4% (inactive).

As to `COc1ccccc1OCCn1c(SCC(N)=O)nc2ccccc21`, the protection from H2O2 cell death is 3.9% (inactive).

Consider `CCC(CC)C(=O)Nc1c2c(nn1-c1ccc(C)cc1)CS(=O)(=O)C2`, for which the protection from H2O2 cell death is -4.5% (inactive).

For the compound `CN(Cc1c(F)cccc1Cl)C(=O)COC(=O)Cn1cnc2ccccc2c1=O`, the protection from H2O2 cell death is -4% (inactive).

For the compound `Cc1c(Cl)c([N+](=O)[O-])nn1Cc1ccc(C(=O)N/N=C\c2cc(Cl)ccc2O)o1`, the protection from H2O2 cell death is 67.5% (active).

Turning to `CCO[C@H]1OC(C(=O)N2CCOCC2)=C[C@@H](c2ccc3c(c2)OCO3)[C@@H]1CCCO`, the protection from H2O2 cell death was 2.8% (inactive).

Consider `Cc1cccc(NC(=O)N2CCCCCC2)c1C`, for which the protection from H2O2 cell death is -0.5% (inactive).

As to `COc1ccc(CN2CCC(c3nc4ccc(Cl)cc4[nH]3)CC2)cc1`, the protection from H2O2 cell death is -3.8% (inactive).

Take `C[C@H]1Cn2cnc(C(=O)N[C@H](C)c3ccccc3)c2C(=O)N1`: the protection from H2O2 cell death was 7.3% (inactive).

On to `Cc1cc(C(=O)OCC(=O)NCc2ccco2)c(C)n1-c1ccccc1`, for which the protection from H2O2 cell death was -1.9% (inactive).

Take `CCc1nc2ccc(C(=O)NCCNC(C)=O)cn2c1N(CC)Cc1cccc(Br)c1`: the protection from H2O2 cell death is 4.8% (inactive).

In the case of `Cc1ccc(C)c(C(=O)COC(=O)Cn2[nH]c(=O)c3ccccc3c2=O)c1`, the protection from H2O2 cell death is 82% (active).
